Molecules are shown by their SMILES. Results filed as inconclusive are left out. The source holds several records for some structures; these can differ, active in one and inactive in another. The source made the active and inactive calls. Calls come from the whole dose curve; as a rule, active = well fitted activation curve with a large enough effect in the repeat runs; inconclusive = weak or mixed curves; inactive = flat fitted curve, though single readings scatter.
% is set by controls: 0 for no effect and ±100 for the full control effect.

One assay in a line: A CellTox Green Cytotoxicity Assay to monitor cytotoxicity in HEK293 cells - 32 hour (AID 1224881). Note: nearly all actives have a fitted effect of over 40% in size. Note: potency is the fitted concentration of half-maximal effect. The conditions noted are these: CellTox Green fluorescence; series mostly up to 76.8 µM; cytotoxicity increase: at the top concentration. In a few lines: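 Dead-cell fluorescence measured kinetically: asymmetric cyanine dye, HEK293, 600 cells/well, 5 h settle, 23 nL cpd/DMSO, 37 C, reads 0–40 h every 8 h.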
As for `C[C@@H](NCCCc1cccc(C(F)(F)F)c1)c1cccc2ccccc12`, the Potency is 23.9 µM (active).
Regarding `CC(C)(C)C(=O)OCOC(=O)[C@@H]1N2C(=O)[C@@H](NC(=O)[C@H](N)c3ccccc3)[C@H]2SC1(C)C`, the “cytotoxicity increase” value was -0.392% [at 35.3 µM] (inactive).
For the molecule `O=[N+]([O-])c1ccccc1Nc1ccccc1`, the “cytotoxicity increase” value is -2.98% (inactive).
For the molecule `CCCCCCCC(=O)[O-].CCCCCCCC(=O)[O-].[Zn+2]`, the “cytotoxicity increase” value was 11.7% [at 35.3 µM] (inactive).
In the case of `CCCCCCCCCCC=O`, the “cytotoxicity increase” value is 6.71% (inactive).
Turning to `CCCCCCCC[P+](CCCCCCCC)(CCCCCCCC)CCCCCCCC`, the Potency is 4.87 µM (active).
Turning to `C[C@H](CCC(=O)O)[C@H]1CC[C@H]2[C@@H]3CC[C@@H]4C[C@H](O)CC[C@]4(C)[C@H]3CC[C@]12C`, the “cytotoxicity increase” value was 5.42% (inactive).
As for `NC(=NCCCCCCN=C(N)/N=C(\N)Nc1ccc(Cl)cc1)/N=C(\N)Nc1ccc(Cl)cc1`, the Potency is 19.4 µM (active) [middle of 4 runs].
As for `CCCCCCCC/C=C/CCCCCCCC1=NCCN1CCO`, the Potency is 24.5 µM (active).
Regarding `O=C1C=CC(=O)N1c1ccc(Cc2ccc(N3C(=O)C=CC3=O)cc2)cc1`, the Potency was 19.5 µM (active).
For `Cc1cc(O)c(C(C)(C)C)cc1Sc1cc(C(C)(C)C)c(O)cc1C`, the Potency is 54.8 µM (active).
With `NNC(=O)c1cccc(C(=O)NN)c1`, the “cytotoxicity increase” value was -5.32% (inactive).
As to `C=CC(=O)OCC(CO)(COCC(COC(=O)C=C)(COC(=O)C=C)COC(=O)C=C)COC(=O)C=C`, the Potency was 43.1 µM (active).
As for `CC(=O)N1CCN(c2ccc(OC[C@H]3CO[C@](Cn4ccnc4)(c4ccc(Cl)cc4Cl)O3)cc2)CC1`, the Potency was 49 µM (active).
Consider `COc1ccc(C(=O)/C(Br)=C\C(=O)O)cc1`, for which the Potency is 30.9 µM (active).
With `CN(C)CCCOC1(Cc2ccccc2)CCCCCC1`, the “cytotoxicity increase” value is 1.07% [at 35.3 µM] (inactive).
`Oc1c(Cl)cc(Cl)c2cccnc12`: the Potency was 5.35 µM (active).
For `O=C(c1ccc(O)cc1O)c1ccc(O)cc1O`, the Potency entry was “inactive”.
With `OCCN1CCN(CC/C=C2/c3ccccc3Sc3ccc(C(F)(F)F)cc32)CC1`, the Potency is 26.8 µM (active).
For `Nc1ccc2cc(S(=O)(=O)O)cc(O)c2c1N=Nc1ccccc1C(F)(F)F`, the “cytotoxicity increase” value is -17.9% (inactive).
Take `Oc1cc2ccccc2c2ccccc12`: the Potency was 17.4 µM (active).
As to `Clc1ccccc1C(c1ccccc1)(c1ccccc1)n1ccnc1`, the Potency was 43.6 µM (active) and inactive.

The next assay is described as follows: A CellTox Green Cytotoxicity Assay to monitor cytotoxicity in HepG2 cells - 0 hour (AID 1224882). Note: nearly all actives have a fitted effect of over 35% in size. The conditions noted are these: CellTox Green fluorescence; series mostly up to 76.8 µM; cytotoxicity: at the top concentration. The essentials:
(§1)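 First, HepG2 cells (600/well) mixed with reagent were plated; second, after 5 h at 37 C they received compounds via pintool; third, fluorescence was measured at 0 h through 40 h at 8 h intervals.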
Take `CC(C)(C)C(=O)OCOC(=O)[C@@H]1N2C(=O)[C@@H](NC(=O)[C@H](N)c3ccccc3)[C@H]2SC1(C)C`: the “cytotoxicity” value is 2.93% [at 35.3 µM] (inactive).
With `O=[N+]([O-])c1ccccc1Nc1ccccc1`, the “cytotoxicity” value was 3.77% (inactive).
Same read-out and setting: the same measure for `CCCCCCCCCCC=O`: -7.57% (inactive); for `CCCCCCCC[P+](CCCCCCCC)(CCCCCCCC)CCCCCCCC`: 2.34% (inactive).
With `C[C@H](CCC(=O)O)[C@H]1CC[C@H]2[C@@H]3CC[C@@H]4C[C@H](O)CC[C@]4(C)[C@H]3CC[C@]12C`, the Potency entry is “inactive”.
Turning to `CC(C)c1ccc2c(c1)CC[C@H]1[C@](C)(CN)CCC[C@]21C`, the “cytotoxicity” value is 8.38% (inactive).
Consider `O=C(O)c1ccc(Cl)c(Cl)c1`, for which the “cytotoxicity” value is -0.39% (inactive).
As for `NC(=NCCCCCCN=C(N)/N=C(\N)Nc1ccc(Cl)cc1)/N=C(\N)Nc1ccc(Cl)cc1`, the Potency result was “inactive”.
As for `COc1cccc(N)c1`, the “cytotoxicity” value was -1.1% (inactive).
As to `CCCCCCCC/C=C/CCCCCCCC1=NCCN1CCO`, the “cytotoxicity” value is -12.4% (inactive).
On the same count and under the same terms, the same measure for `Cc1cc(O)c2ccccc2c1O`: 0.111% [at 35.3 µM] (inactive).
Turning to `O=C1C=CC(=O)N1c1ccc(Cc2ccc(N3C(=O)C=CC3=O)cc2)cc1`, the “cytotoxicity” value was 1.12% (inactive).
Regarding `O=C1C=CC(=O)N1`, the “cytotoxicity” value is 8.8% (inactive).
Turning to `CCCCCCCC/C=C\CCCCCCCCOCCO`, the “cytotoxicity” value is 1.85% (inactive).
As to `NNC(=O)c1cccc(C(=O)NN)c1`, the “cytotoxicity” value is -7.23% (inactive).
Turning to `CCCCCCCCNC(C)C(O)c1ccc(SC(C)C)cc1` (stereo not drawn), the “cytotoxicity” value was 1.76% [at 35.3 µM] (inactive).
With `C=CC(=O)OCC(CO)(COCC(COC(=O)C=C)(COC(=O)C=C)COC(=O)C=C)COC(=O)C=C`, the “cytotoxicity” value is -0.631% (inactive).
For `CC[C@H]1O[C@]2(CC[C@@H]1C)C[C@@H]1C[C@@H](C/C=C(\C)C[C@@H](C)/C=C/C=C3\CO[C@@H]4[C@H](O)C(C)=C[C@@H](C(=O)O1)[C@]34O)O2`, the “cytotoxicity” value was -0.378% (inactive).
As to `CN(C)[C@@H]1C(=O)C(C(N)=O)=C(O)[C@@]2(O)C(=O)C3=C(O)c4c(O)ccc(Cl)c4[C@@H](O)[C@H]3C[C@@H]12`, the “cytotoxicity” value was 3.63% [at 35.3 µM] (inactive).
`CC(=O)N1CCN(c2ccc(OC[C@H]3CO[C@](Cn4ccnc4)(c4ccc(Cl)cc4Cl)O3)cc2)CC1`: the “cytotoxicity” value is -10.1% (inactive).
On the same count and under the same terms, for `COc1ccc(C(=O)/C(Br)=C\C(=O)O)cc1` the value was -5.03% (inactive).
On the same count and under the same terms, the same measure for `Oc1c(Cl)cc(Cl)c2cccnc12`: -5.93% [at 35.3 µM] (inactive); for `O=C1CCCCCN1SSN1CCCCCC1=O`: 3.8% (inactive).
In the case of `OCCN1CCN(CC/C=C2/c3ccccc3Sc3ccc(C(F)(F)F)cc32)CC1`, the “cytotoxicity” value is -8.55% [at 35.3 µM] (inactive).
With `Nc1ccc2cc(S(=O)(=O)O)cc(O)c2c1N=Nc1ccccc1C(F)(F)F`, the “cytotoxicity” value is -20.9% (inactive).
As to `C1CCCC1`, the “cytotoxicity” value was 0.181% (inactive).
Same read-out and setting: the same measure for `Oc1cc2ccccc2c2ccccc12`: -17.4% (inactive).
On to `Clc1ccccc1C(c1ccccc1)(c1ccccc1)n1ccnc1`, for which the Potency result is “inactive”.

The nature of the next assay: A CellTox Green Cytotoxicity Assay to monitor cytotoxicity in HepG2 cells - 32 hour (AID 1224883). Note: nearly all actives have a fitted effect of over 50% in size. Note: potency is the fitted concentration of half-maximal effect. The conditions noted are these: CellTox Green fluorescence; series mostly up to 76.8 µM; cytotoxicity increase: at the top concentration. The essentials: as §1
In the case of `C[C@@H](NCCCc1cccc(C(F)(F)F)c1)c1cccc2ccccc12`, the Potency is 15.1 µM (active).
Regarding `CC(C)(C)C(=O)OCOC(=O)[C@@H]1N2C(=O)[C@@H](NC(=O)[C@H](N)c3ccccc3)[C@H]2SC1(C)C`, the “cytotoxicity increase” value is -0.515% [at 35.3 µM] (inactive).
Turning to `O=[N+]([O-])c1ccccc1Nc1ccccc1`, the “cytotoxicity increase” value is 4.04% (inactive).
Consider `CC(C)(C)c1ccc(C(=O)O)cc1`, for which the “cytotoxicity increase” value was 5.71% (inactive).
Regarding `CCCCCCCC(=O)[O-].CCCCCCCC(=O)[O-].[Zn+2]`, the “cytotoxicity increase” value is 25.7% [at 35.3 µM] (inactive).
With `CCCCCCCCCCC=O`, the “cytotoxicity increase” value is -1.71% (inactive).
In the case of `CCCCCCCC[P+](CCCCCCCC)(CCCCCCCC)CCCCCCCC`, the Potency is 10.9 µM (active).
Take `CC(C)c1ccc2c(c1)CC[C@H]1[C@](C)(CN)CCC[C@]21C`: the Potency was 12.3 µM (active).
Consider `O=C(O)c1ccc(Cl)c(Cl)c1`, for which the “cytotoxicity increase” value was -17.6% (inactive).
Consider `COc1cccc(N)c1`, for which the “cytotoxicity increase” value was -0.579% (inactive).
`CCCCCCCC/C=C/CCCCCCCC1=NCCN1CCO`: the Potency was 13.8 µM (active).
Turning to `Cc1cc(O)c2ccccc2c1O`, the Potency is 13.4 µM (active).
Same read-out and setting: the same measure for `O=C1C=CC(=O)N1c1ccc(Cc2ccc(N3C(=O)C=CC3=O)cc2)cc1`: 9.77 µM (active); for `O=C1C=CC(=O)N1`: 20 µM (active); for `CCCCCCCC/C=C\CCCCCCCCOCCO`: 63.7 µM (active).
For `Cc1cc(O)c(C(C)(C)C)cc1Sc1cc(C(C)(C)C)c(O)cc1C`, the Potency was 61.5 µM (active).
For the molecule `NNC(=O)c1cccc(C(=O)NN)c1`, the “cytotoxicity increase” value is -4.38% (inactive).
For `CCCCCCCCNC(C)C(O)c1ccc(SC(C)C)cc1` (stereo not drawn), the Potency was 16.9 µM (active).
For the molecule `C=CC(=O)OCC(CO)(COCC(COC(=O)C=C)(COC(=O)C=C)COC(=O)C=C)COC(=O)C=C`, the Potency was 21.6 µM (active).
Take `CC[C@H]1O[C@]2(CC[C@@H]1C)C[C@@H]1C[C@@H](C/C=C(\C)C[C@@H](C)/C=C/C=C3\CO[C@@H]4[C@H](O)C(C)=C[C@@H](C(=O)O1)[C@]34O)O2`: the Potency was 27.3 µM (active).
With `CN(C)[C@@H]1C(=O)C(C(N)=O)=C(O)[C@@]2(O)C(=O)C3=C(O)c4c(O)ccc(Cl)c4[C@@H](O)[C@H]3C[C@@H]12`, the “cytotoxicity increase” value was 5.59% [at 35.3 µM] (inactive).
Consider `CC(=O)N1CCN(c2ccc(OC[C@H]3CO[C@](Cn4ccnc4)(c4ccc(Cl)cc4Cl)O3)cc2)CC1`, for which the Potency is 49 µM (active).
Turning to `COc1ccc(C(=O)/C(Br)=C\C(=O)O)cc1`, the Potency is 13.8 µM (active).
Consider `CN(C)CCCOC1(Cc2ccccc2)CCCCCC1`, for which the “cytotoxicity increase” value is 1.84% [at 35.3 µM] (inactive).
Regarding `Oc1c(Cl)cc(Cl)c2cccnc12`, the Potency was 9.52 µM (active).
For the molecule `O=C(c1ccc(O)cc1O)c1ccc(O)cc1O`, the Potency result was “inactive”.
Same read-out and setting: the same measure for `OCCN1CCN(CC/C=C2/c3ccccc3Sc3ccc(C(F)(F)F)cc32)CC1`: 15.1 µM (active).
Take `Nc1ccc2cc(S(=O)(=O)O)cc(O)c2c1N=Nc1ccccc1C(F)(F)F`: the “cytotoxicity increase” value was -20.5% (inactive).
Take `CN(C)[C@@H]1C(=O)C(C(N)=O)=C(O)[C@@]2(O)C(=O)C3=C(O)c4c(O)cccc4C[C@H]3C[C@@H]12`: the “cytotoxicity increase” value was 15.7% [at 35.3 µM] (inactive).
With `C1CCCC1`, the “cytotoxicity increase” value was 2.1% (inactive).
Consider `CCCC(c1cc(C(C)(C)C)c(O)cc1C)c1cc(C(C)(C)C)c(O)cc1C`, for which the Potency is 35.1 µM (active).
For the molecule `Oc1cc2ccccc2c2ccccc12`, the Potency was 11 µM (active).
In the case of `Clc1ccccc1C(c1ccccc1)(c1ccccc1)n1ccnc1`, the Potency is 19.5 µM (active) and inactive.

The record behind these values is PubChem BioAssay (Tox21).
